Test results reported in PubChem BioAssay (NCATS).
Records with an inconclusive call do not appear. Entries that show only a call come without a potency. The source made the active and inactive calls. Calls follow the shape of the dose curve; as a rule, active = well fitted curve in the direction sought with a large enough effect; inconclusive = small, poorly fitted or top-dose-only effect, or another doubt; inactive = no such curve, though single readings can be large; an effect the other way counts as inactive or inconclusive. Starred links: 1 amine or outer side, 2 acyl side, 3 side chain; linkers in the order of their positions; H or OH if unused. Positions of bridges follow the written chain, without caps; N, C: chain ends. Non-standard residues stand in square brackets, D forms with d. Residues, ends and D or L forms follow the SMILES beside them. ξ: configuration not given here. *: point of attachment. X3 = C[C@@H](Oc1ccc([C@H](N[*:1])C(=O)[*:2])cc1)[C@]1(/C=C\C(=O)[*:3])CO1; d(aIle) = CC[C@H](C)[C@@H](N)C(=O)O; X2 = CC(C)[C@@H](O)C(C)C(=O)*; ξNMeF = CNC(Cc1ccccc1)C(=O)O; ξT = CC(O)C(N)C(=O)O; ξS = NC(CO)C(=O)O

Columns and labels:
[1] = HPAF-II Cancer Cell Toxicity qHTS against the NCATS CANVASS Library (AID 1347346); also: nearly all actives have a fitted effect of over 55% in size
How it was run: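 Luminescence from CellTiter-Glo, added after 72 h compound exposure and a 15 min room-temperature incubation, served as the viability readout. HPAF-II cells (1000/well) received an 11-point concentration series.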

[2] = OV-SAHO Cancer Cell Toxicity qHTS against the NCATS CANVASS Library (AID 1347348); also: nearly all actives have a fitted effect of over 55% in size
How it was run: (§1)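 1000 cells/well; 4 h settle; 11-pnt titration; 72 h, 37 degrees C, 5% CO2; CellTiter-Glo, 15min RT; luminescence read.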

[3] = U-118MG Cancer Cell Toxicity qHTS against the NCATS CANVASS Library (AID 1347351)
How it was run: as §1

[4] = COV-362 Cancer Cell Toxicity qHTS against the NCATS CANVASS Library (AID 1347352)
How it was run: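 Luminescent ATP read-out (CellTiter-Glo, 15min at room temperature) measures survival after cells face an 11-point compound series for 72 hours at 37 degrees C/5% CO2.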

[5] = SDT Cancer Cell Toxicity qHTS against the NCATS CANVASS Library (AID 1347365); also: nearly all actives have a fitted effect of over 60% in size
How it was run: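 qHTS, SDT dog glioma line, 500 cells/well; cpds 11 pts; 72 hr, 37C, 5% CO2; CellTiterGlo ATP luminescence.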

[6] = G06 Cancer Cell Toxicity qHTS against the NCATS CANVASS Library (AID 1347368); also: nearly all actives have a fitted effect of over 60% in size
How it was run: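 Dog G06 glioma line, 500 cells/well; cpds pin-transferred, 11-pt; 72 hr, 37C/5% CO2; CellTiterGlo luminescence (ATP) endpoint.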

[7] = MCF7 Cancer Cell Toxicity qHTS against the NCATS CANVASS Library (AID 1347369)
How it was run: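 Cells seeded at 500/well, then compound pinned. Plates incubated 72 hr at 37C, 5% CO2. CellTiterGlo added; luminescence read.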

[8] = qHTS for ATAD5 Antagonist screened against the NCATS CANVASS Library (AID 1347370); also: nearly all actives have a fitted effect of over 65% in size
How it was run: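 HEK293T cells with stably integrated ATAD5-luciferase reporter, 2000/well, 5 h attachment; compounds plus 10 µM 5-fluorouridine, 16 h at 37 °C. Luciferase luminescence read, with CellTiter-Fluor viability read first.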

[9] = molecular target: Nuclear receptor subfamily 1 group I member 3 (Homo sapiens) (UniProt Q14994); experiment: qHTS for Constitutive Androstane Receptor (CAR) Antagonist screened against the NCATS CANVASS Library (AID 1347372)
How it was run: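 HepG2-CYP2B6-hCAR double-stable cells plated, 4hr attach; cpd pin-transferred; CITCO 50 nM final; 24hr 37C/5% CO2; CellTiter-Fluor 1hr (fluorescence), then ONE-Glo luminescence.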

[10] = qHTS for Inflammasome Signaling Inhibitors: IL-1-beta AlphaLISA screen against the NCATS CANVASS Library (AID 1347379);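 also: human THP-1 cells primed with LPS then triggered with ATP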;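 as to potency: secreted IL-1B measured as AlphaLISA emission at 615 nm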
How it was run: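 THP-1 cells pretreated 1 hr with compound (up to 57.5 uM final), then stimulated with LPS (250 ng/mL final) and ATP (1.25 mM final). Secreted IL-1B measured by AlphaLISA after 16 hr; glyburide as positive control.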

[11] = Secretion counterscreen for inhibitors of the SERCaMP assay screened against the NCATS CANVASS Library (AID 1347390);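 also: light from luciferase secreted into medium read as a measure of general secretion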
How it was run: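 SH-SY5Y-GLuc STOP cells; 4 h attach; cpds 0.001 - 77 uM (qHTS, 11 pts), 20 h 37C/5% CO2; coelenterazine in glow buffer; luminescence, 5 s exposure.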

[12] = qHTS for activators of Nrf2/ARE signaling pathway screened against the NCATS CANVASS Library (AID 1347391); also: nearly all actives have a fitted effect of over 60% in size
How it was run: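 Plate ARE-bla HepG2 cells at 2000/well and let them settle 5 h. Pin-transfer compounds in DMSO, incubate 16 h at 37C. Load CCF4 for 2 h at room temperature and read blue/green fluorescence.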

[13] = qHTS for inhibitors of ER calcium dysfunction: SERCaMP assay screened against the NCATS CANVASS Library (AID 1347393); also: nearly all actives have a fitted effect of over 40% in size
How it was run: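 Thapsigargin-induced ER calcium depletion drives GLuc-SERCaMP secretion from SH-SY5Y cells; compounds given 16 h beforehand were scored by lowered coelenterazine luminescence after 4 h challenge.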

[14] = Viability qHTS for inhibitors of the SERCaMP assay screened against the NCATS CANVASS Library (AID 1347400); also: nearly all actives have a fitted effect of over 70% in size
How it was run: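 SH-SY5Y SERCaMP MJH297 cells, 1000/well; 4 h settle, 37C/5% CO2; pin-transferred cpds; 48 h; CellTiter-Glo lum. Pos ctrl bortezomib 0.0001 - 4.6 uM.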

[15] = SW1088 Cancer Cell Toxicity qHTS against the NCATS CANVASS Library (AID 1347350); also: nearly all actives have a fitted effect of over 75% in size
How it was run: as §1

[16] = Vero-766 cells viability qHTS against the NCATS CANVASS Library: Counterscreen for Zika virus inhibition assay (AID 1347394); also: nearly all actives have a fitted effect of over 60% in size
How it was run: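 Vero 766, no virus; 1000 cells/well; o/n attach; cpd 11-pt; 72 h, 37C, 5% CO2; CTG luminescence; cell-free media wells = 100% inhibition.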

[17] = qHTS for Activators of p53 Stress Response Pathway screened against the NCATS CANVASS Library (AID 1347388)
How it was run: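 Beta-lactamase reporter driven by p53 response elements in HCT-116 cells, read as the 460 nm/530 nm emission ratio after CCF4 loading, following 16 h of exposure to an 11-point series. Cell viability was measured in the same wells by CellTiter-Glo luminescence.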
Potency is read from the fitted curve at half-maximal effect.

Nuclear receptor subfamily 1 group I member 3 (Homo sapiens), sequence (Q14994 whole entry, looked up): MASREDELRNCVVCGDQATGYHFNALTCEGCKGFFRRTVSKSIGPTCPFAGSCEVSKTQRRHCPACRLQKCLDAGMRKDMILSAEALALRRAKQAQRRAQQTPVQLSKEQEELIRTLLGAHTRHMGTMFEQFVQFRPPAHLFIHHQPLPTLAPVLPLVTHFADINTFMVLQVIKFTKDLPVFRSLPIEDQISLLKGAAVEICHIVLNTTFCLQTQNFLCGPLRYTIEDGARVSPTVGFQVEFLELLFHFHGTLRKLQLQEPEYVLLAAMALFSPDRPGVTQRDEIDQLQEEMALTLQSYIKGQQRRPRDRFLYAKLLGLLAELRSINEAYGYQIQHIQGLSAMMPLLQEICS

| SMILES | Potency [1] | Potency [2] | Potency [3] | Potency [4] | Potency [5] | Potency [6] | Potency [7] | Potency [8] | Potency [9] | Potency [10] | Potency [11] | Potency [12] | Potency [13] | Potency [14] | Potency [15] | Potency [16] | Potency [17] |
| --- | --- | --- | --- | --- | --- | --- | --- | --- | --- | --- | --- | --- | --- | --- | --- | --- | --- |
| CO[C@H]1C[C@H](O[C@H]2[C@@H](O)C[C@H](O[C@H]3CC[C@]4(C=O)[C@H]5CC[C@]6(C)C(C7=CC(=O)OC7)CC[C@]6(O)[C@@H]5CC[C@]4(O)C3)O[C@@H]2C)O[C@H](C)[C@H]1O[C@H]1C[C@@H](OC)[C@@H](O[C@@H]2O[C@H](CO)[C@@H](O)[C@H](O)[C@H]2O)[C@@H](C)O1 (stereo partly drawn) | 376 nM (active) | inactive | 188 nM (active) | 374 nM (active) | 148 nM (active) | 264 nM (active) | 166 nM (active) | 660 nM (active) | 417 nM (active) | 1530 nM (active) | 767 nM (active) | inactive | inactive | 135 nM (active) | – | – | – |
| C/C=C1/CN2C3CC1C1=CCC(=O)N4c5ccccc5[C@@]3(C[C@@H]2C2=C[C@H]3C5CC6N(CC[C@@]67c6ccccc6N(C2=O)[C@@H]37)C/C5=C/C)[C@H]14 (stereo partly drawn) | 18800 nM (active) | – | – | – | 20900 nM (active) | 20900 nM (active) | – | 14800 nM (active) | – | 21700 nM (active) | 43100 nM (active) | 7410 nM (active) | – | 42800 nM (active) | 14900 nM (active) | – | – |
| COC1=C(C2=C(OC)C(=O)c3cc4c(c(O)c3C2=O)C(=O)O[C@H](C)C4)C(=O)c2c(cc3c(c2O)C(=O)O[C@H](C)C3)C1=O | – | inactive | inactive | inactive | inactive | inactive | inactive | inactive | inactive | – | – | – | inactive | inactive | 3140 nM (active) | inactive | – |
| CC[C@@H]1CN2CCC3(Nc4cccc(OC)c4C3=O)[C@@H]2C[C@@H]1/C(=C\OC)C(=O)OC (stereo partly drawn) | inactive | – | inactive | inactive | inactive | inactive | inactive | inactive | – | inactive | inactive | inactive | 12200 nM (active) | inactive | inactive | inactive | inactive |
| C=C[C@H]1CN2CCc3c([nH]c4cccc(OC)c34)[C@@H]2C[C@@H]1/C(=C\OC)C(=O)OC | inactive | – | – | – | 16600 nM (active) | – | inactive | inactive | inactive | inactive | – | – | 17200 nM (active) | inactive | – | inactive | inactive |
| CO[C@H]([C@@H](C)[C@H]1O[C@]1(C)C[C@H](C)/C=C/C=C(\C)[C@H]1O[C@@H](CC(=O)O)CC[C@@H]1C)[C@@H](C)O | 26.6 nM (active) | – | – | – | 14.8 nM (active) | 29.6 nM (active) | 5.2 nM (active) | inactive | inactive | 38.5 nM (active) | inactive | 6.6 nM (active) | inactive | 48 nM (active) | inactive | – | 14.8 nM (active) |
| C[C@]12CCC3[C@@H](CC[C@@H]4C[C@@H](O)CC[C@]34CO)[C@@]1(O)CC[C@@H]2C1=CC(=O)OC1 (stereo partly drawn) | 2980 nM (active) | 2360 nM (active) | 841 nM (active) | 1880 nM (active) | 1480 nM (active) | 1870 nM (active) | 1170 nM (active) | 4170 nM (active) | 4170 nM (active) | 1930 nM (active) | 7670 nM (active) | inactive | inactive | 1910 nM (active) | – | 11700 nM (active) | inactive |
| CC[C@H](C)[C@H]1NC(=O)[C@@H](NC(=O)C(C)[C@H](O)C(C)C)[C@@H](C)OC(=O)C2COC(=O)CNC(=O)/C=C\[C@]3(CO3)[C@@H](C)Oc3ccc(cc3)[C@H](NC1=O)C(=O)N(C)C(Cc1ccccc1)C(=O)NC(C(C)O)C(=O)N2 (stereo partly drawn) (X2-T[d(aIle)][X3][ξNMeF][ξT][ξS]; ester 1-C; linker 3-6 via G) | inactive | inactive | inactive | inactive | – | – | inactive | inactive | inactive | inactive | – | inactive | inactive | inactive | inactive | inactive | inactive |
